# The list is not random: actives were taken first. Their share in the collection is about 21%.
# ClpP mod – qHTS Assay for Activators of ClpP; purified B. subtilis ClpP, FRET peptide cleavage, 20 min; hit rate 1.9% among 340,000; Potency, µM (titrated, usually from 57.5 µM); ATP-dependent Clp protease proteolytic subunit (Bacillus subtilis (strain 168)), P80244; active means well fitted falling curve with a large enough effect; inconclusive means small, poorly fitted or top-dose-only effect; inactive means no such curve, though single readings can be large or run the other way; further: the source files actives as falling curves though it sought activators and does not explain the sign; nearly all actives have a fitted effect of over 65% in size
#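 FRET quenching reversal measured ClpP activation: 10 microg/mL B. subtilis ClpP at pH 8 with the FRET-FV decapeptide, read at 430 nm after 320 nm excitation. The 20-min minus 0-min signal was scaled between DMSO/no-enzyme wells and ADEP (5.8 microM final).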
# TDP1 cell noCPT – qHTS for Inhibitors of human tyrosyl-DNA phosphodiesterase 1 (TDP1): qHTS in cells in absence of CPT. hit rate 15% among 420,000. Potency, µM (series often up to 46.2 µM), usual class: inhibitors. DT40 Tdp1-/- hTDP1 cells, no CPT, ATP luminescence, 48 h; further: nearly all actives have a fitted effect of over 55% in size
#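 DT40 Tdp1-/-;hTDP1 cells, no CPT (DMSO vehicle only), 400 cells/well; compounds pin-transferred; ≥48 hr, 37 °C; CellTiter-Glo 30 min RT dark, luminescence read.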
# DRD3 agonist – agonists of human D3 dopamine receptor. hit rate 0.58% among 410,000. AID 652048. P35462. D3R DiscoveRx beta-arrestin cells, luminescence, 90 min. max activation, %; in the data active means max activation above about 30%
#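 Cells at 1500/well, incubated overnight, then treated with pinned compounds (dopamine as control) for 90 min at 37 degrees C. DiscoveRx reagent added for 30 - 60 minutes at room temperature; luminescence read.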
# IL-1B inflam inh – inflammasome signaling inhibition, IL-1 beta readout. activity change, % at 57.5 µM. hit rate 4.7% among 360,000. THP-1 LPS/ATP IL-1B secretion, AlphaLISA, 16 h; hits give low values. AID 743279; in the data active means activity change below about -50%; inconclusive means mostly about -30% to -49%
#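 Secreted IL-1B measured by AlphaLISA bead assay after 16 h compound exposure of THP-1 cells; compounds (final up to 57.5 uM) added 1 h before LPS (250 ng/mL) and ATP (1.25 mM) stimulation; lower signal means less secretion.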
# TDP1 cell CPT – growth inhibition of DT40 Tdp1-/-;hTDP1 cells with camptothecin (screen for TDP1 inhibitors). Potency, µM (titrated, usually from 46.2 µM), usual class: inhibitors. hit rate 12% among 420,000. AID 686979. chicken DT40 Tdp1-/-;hTDP1 cells + 20 nM CPT, ATP luminescence, 48 h; further: nearly all actives have a fitted effect of over 55% in size
#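 Chicken DT40 Tdp1-/- cells complemented with human TDP1, 400 cells/well, exposed to compounds plus 20 nM camptothecin for at least 48 h at 37 C; viability read as ATP content by CellTiter-Glo luminescence.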
# D3 antag – D3 dopamine receptor (human) antagonism. D3R cells, DiscoveRx beta-arrestin luminescence, antagonist mode; hits give low values. hit rate 2.5% among 360,000. max response, negative = inhibition, %. AID 652054; in the data active means max response below about -50%; inconclusive means no clear call, values can overlap the other calls
#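 Cells expressing the human receptor were seeded at 1500 cells/well, incubated overnight at 37 degrees C in 5% CO2, then exposed to library compounds with dopamine controls for 90 minutes at 37 degrees C before luminescent detection.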
# Numbers stand for hits; . = inactive; ? = inconclusive; / = not tested or not shown. Unless noted, the call rests on the fitted dose curve; in most records, active means well fitted inhibition curve with a large enough effect; inconclusive means small, poorly fitted or top-dose-only effect; inactive means flat fitted curve, though single readings scatter.
SMILES,ClpP mod,TDP1 cell noCPT,DRD3 agonist,IL-1B inflam inh,TDP1 cell CPT,D3 antag
COc1cccc(C(O)c2nc(-c3ccc(Cl)cc3)cs2)c1 (stereo not drawn),.,?,.,.,?,.
COc1cc(C(=O)NC2CCN(C)CC2)ccc1Nc1ncc2c(n1)N(C1CCCCC1)CCC(=O)N2C,.,0.58µM,.,.,0.92µM,.
Cc1ccc(-c2nn3c(C)nnc3s2)cc1NC(=O)CSc1ccc(Cl)cc1,.,18µM,.,.,?,.
CCN(C(=O)CCS(=O)(=O)c1cccc2nonc12)c1ccc(F)cc1,/,.,.,.,.,.
O=C(Nc1nc(-c2ccccn2)cs1)c1ccc2c(c1)OCCO2,.,3.3µM,.,.,3.3µM,.
COc1ccc(-c2oc3c(c2C#CC2(O)CCCCC2)C(OC(C)=O)CCC3)cc1 (stereo not drawn),.,?,.,.,?,.
CN(C)CCNc1cccc2sc3ccc(O)cc3c(=O)c12,.,0.326µM,.,-94.7,0.184µM,.
COc1ccccc1NC(=O)CSc1nc2ccccc2nc1N1CC(C)OC(C)C1 (stereo not drawn),.,?,.,.,21µM,.
CC1CN(C/C(=N\O)C23CC4CC(CC(C4)C2)C3)CC(C)O1 (stereo not drawn),.,?,.,.,.,.
CC1CC(=O)N(c2ccc(NCCc3ccccc3)c([N+](=O)[O-])c2)C1=O (stereo not drawn),/,.,.,.,.,.
C#CCSc1nc(Cc2ccc(Cl)cc2)nc2ccccc12,.,?,48,.,.,.
COc1ccc(CSC2=CS(=O)(=O)c3ccccc3N2)cc1,.,?,.,?,.,.
CN1CCN(C(=O)CSc2cc(=O)n(C)c3ccccc23)CC1,.,.,.,.,.,.
Cc1ccc(NCCC(=O)c2cccs2)cc1C,.,5.8µM,.,.,4.6µM,.
O=C(/C=C/c1ccccc1[N+](=O)[O-])OCC(=O)c1ccccc1,.,.,.,.,.,.
Cc1nc2c(C(=O)NCCc3ccccc3)c[nH]n2c(=O)c1Cc1ccccc1F,.,?,.,/,?,/
O=C(CN1C(=O)NC2(CCCCCC2)C1=O)Nc1ccccc1[N+](=O)[O-],/,.,.,.,.,.
O=C(COc1ccc(Cl)cc1)Nc1ccc(C(=O)NCc2cccnc2)cc1,.,9.2µM,.,.,12µM,.
CCCn1c(SCC(=O)Nc2nc3ccccc3s2)nc2c1c(=O)n(C)c(=O)n2C,.,23.1µM,.,.,23.1µM,.
COc1cc(/C=C2\SC(N)=NC2=O)cc(Cl)c1O,.,?,.,.,.,.
COc1ccccc1N1CCN(C(=O)C2CCN(S(=O)(=O)c3ccc(Cl)cc3)CC2)CC1,.,21µM,.,.,?,.
COC(=O)Cn1c(=O)c2c(nc3n2CC(C)CN3CCc2ccccc2)n(C)c1=O (stereo not drawn),.,?,.,.,?,.
CCOC(=O)c1c(C)[nH]c(C)c1S(=O)(=O)N(C)CC(=O)N1CCN(c2cccc(C)c2C)CC1,.,?,.,/,18µM,/
Cc1onc(-c2ccccc2)c1C(=O)N/N=C/C(Br)=C/c1ccccc1,.,9.2µM,.,?,6.5µM,.
O=C(CSCc1ccccc1)N1CCN(Cc2ccc3c(c2)OCO3)CC1,.,?,.,?,?,?
SMILES,ClpP mod,TDP1 cell noCPT,DRD3 agonist,IL-1B inflam inh,TDP1 cell CPT,D3 antag
Cc1ccc(S(=O)(=O)c2c(C)cc(C)nc2Cl)cc1,.,.,.,.,.,.
O=C1NN=C(c2ccccc2)CC1c1ccc(Cl)cc1Cl (stereo not drawn),/,?,.,?,?,.
CC[n+]1c(C)cc2c(sc3ccccc32)c1C,.,2.9µM,.,.,12µM,.
CC(C)CCNC(=O)C(c1ccco1)N(Cc1cccs1)C(=O)Cn1nnc2ccccc21 (stereo not drawn),.,?,.,.,26µM,.
O=C1CCCN1CCCNCC(=O)N1c2ccccc2Sc2ccccc21,.,.,.,.,.,-53
O=C(Nc1ccncc1)c1ccc(S(=O)(=O)Nc2ccccc2)cc1,/,12µM,.,.,15µM,.
CC1CCN(S(=O)(=O)c2ccc(NC(=O)Cn3nnc(-c4ccccc4)n3)cc2)CC1,.,?,.,.,?,.
COc1ccccc1NC(=O)c1ccc(NC(=O)c2ccc(=O)[nH]c2)cc1,.,?,.,.,?,.
O=C(Nc1ccccc1)NC1CCCCC1,.,.,.,.,.,.
Cc1nc(C)n(CC(=O)NCC2Cc3cc(-c4cccc(OC(F)(F)F)c4)ccc3O2)n1 (stereo not drawn),/,0.0184µM,/,/,.,/
Cc1nc(S(=O)(=O)N2CCN(c3ccc(Cl)cc3)CC2)cn1C,.,.,.,/,.,/
CCN1CCN(c2nnc(-c3ccccc3)c3ccccc23)CC1,.,.,.,.,.,.
COc1cc(NC(=O)c2cccc(C)c2)c(OC)cc1NC(=O)CN1CCOCC1,.,18µM,.,?,?,.
CC(=O)OC1CC(C)N(C(=O)c2ccccc2)c2ccc(C)cc21 (stereo not drawn),.,?,.,.,?,.
COc1ccc(CCNC(=O)COC(=O)c2ccc([N+](=O)[O-])o2)cc1,.,.,.,.,.,.
O=C(Cn1cnc2sc(-c3ccccc3)cc2c1=O)NCc1ccccc1,.,5.2µM,.,.,3.7µM,?
COc1cccc(N2CCN(C(=O)c3c4c(nc5ccccc35)C(=O)N(C3CCCCC3)C4)CC2)c1,.,16µM,.,/,21µM,/
CCc1nc2c(c(=O)c3ccccc3n2C)c(=O)n1C1CCCCCC1,.,16µM,.,.,?,?
CC1CCN(CC(O)COC2CCC(C(C)(C)C)CC2)CC1 (stereo not drawn),.,18µM,.,?,23µM,-56
O=C1c2ccccc2CCC12OC2c1ccc([N+](=O)[O-])cc1 (stereo not drawn),.,?,.,.,?,.
Cc1ccc(NC(=O)C(C)N2CCc3ccccc3C2)cc1 (stereo not drawn),/,.,.,.,?,-76
COc1ccc(CCNC(=O)c2cc(S(=O)(=O)N3CCCC(C)C3)cn2C)cc1OC (stereo not drawn),.,?,.,/,?,/

# Assay outcomes as filed in PubChem.
